The text below walks through data of PubChem BioAssay (EPA / NIEHS).

Structures are written as SMILES. Active and inactive are the calls of the source. How the source made its calls: active means hit-call score of the fitted dose curve at least 0.9, where 1 is the maximum; inactive means score below 0.9.

Test [1] addresses Nuclear respiratory factor 1 (Homo sapiens) (UniProt Q16656). The test can be described thus: ATG_NRF1_CIS: Attagene CIS-FACTORIAL HepG2 Assay for human Nuclear Respiratory Factor 1 (NRF1) Orphan Gene (AID 2282987). The following applies: HepG2 NRF1 cis-element reporter, Attagene multiplex; actives raise or lower the signal. A digest of the protocol:
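Endogenous NRF1-driven reporter transcription in transfected HepG2 cells after 24 h treatment. Readout: RT-PCR products, 6-FAM labelled and resolved by capillary electrophoresis; changes fitted both directions relative to DMSO.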

Test [2] is described as follows: ATG_NFI_CIS: Attagene CIS-FACTORIAL HepG2 Assay for human Nuclear Factor I (NFI) (AID 2282989). The following applies: HepG2 cis-regulatory reporter, NFI response element transcription; actives raise or lower the signal. A digest of the protocol: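 Read-out: reporter mRNA via RT-PCR plus capillary electrophoresis with fluorescence detection. Transiently transfected HepG2 (endogenous TF activity on cis promoters), 24 h compound exposure; gain or loss of signal fitted against DMSO.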

Test [3] addresses Myc proto-oncogene protein (Homo sapiens) (UniProt P01106). Nature of the test: ATG_Myc_CIS: Attagene CIS-FACTORIAL HepG2 Assay for human Myelocytomatosis (Myc) Proto-Oncogene Transcription Factor (AID 2282990). The following applies: HepG2, Attagene cis-reporter transcription factor activity; actives raise or lower the signal. A digest of the protocol: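 DMSO-normalised, bidirectionally fitted reporter mRNA signal. HepG2 cells transfected with cis reporter constructs, treated 24 h; transcripts detected by RT-PCR, 6-FAM primer extension and CE.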

Test [4] is described as follows: ATG_NF_kB_CIS: Attagene CIS-FACTORIAL HepG2 Assay for human Nuclear Factor Kappa B (NF-kB) (AID 2282991). The following applies: HepG2 Attagene cis-factorial NF-kB reporter mRNA; actives raise or lower the signal. A digest of the protocol:
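Readout is reporter transcript level, gain or loss versus DMSO, measured 24 h post-dose via RT-PCR, fluorescent labelling and capillary electrophoresis. Human HepG2 liver cells carried transiently transfected CIS reporter constructs reflecting endogenous factors.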

Test [5] can be described thus: ATG_NRF2_ARE_CIS: Attagene CIS-FACTORIAL HepG2 Assay for human Nuclear Factor Erythroid 2 Related Factor 2 (NFR2) response to Antioxidant Response Elements (ARE) (AID 2282992).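 On AC50: reporter mRNA level measured by RT-PCR and capillary electrophoresis fluorescence.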 The following applies: HepG2 Attagene ARE/NRF2 reporter, transcription factor activity; actives raise or lower the signal. A digest of the protocol: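 Multiplexed reporter mRNA profiling in HepG2 after a 24 h chemical exposure. Curves fitted in both directions relative to DMSO negative control.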

A short description of test [6]: ATG_Oct_MLP_CIS: Attagene CIS-FACTORIAL HepG2 Assay for human Octamer-Binding Transcription Factor (Oct) (AID 2282993). The following applies: HepG2 Attagene cis-factorial Oct reporter, mRNA; actives raise or lower the signal. The method, boiled down: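 Read-out: reporter mRNA via RT-PCR plus capillary electrophoresis of 6-FAM-labelled fragments. Transiently transfected HepG2, 24 h exposure, endogenous TF activity on cis elements. Gain or loss of signal fitted relative to DMSO.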

The target in test [7] is Cellular tumor antigen p53 (Homo sapiens) (UniProt P04637). Nature of the test: ATG_p53_CIS: Attagene CIS-FACTORIAL HepG2 Assay for human p53 Transcription Factor (AID 2282994). The following applies: HepG2 p53 cis-element reporter, Attagene mRNA; actives raise or lower the signal. The method, boiled down: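 Multiplexed reporter mRNA assay in human HepG2 liver cells; cis-regulated units report endogenous factor activity. Values come from bidirectional curve fitting against DMSO negative control after 24 h treatment.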
Chain of Cellular tumor antigen p53 (Homo sapiens) (P04637 whole entry, looked up): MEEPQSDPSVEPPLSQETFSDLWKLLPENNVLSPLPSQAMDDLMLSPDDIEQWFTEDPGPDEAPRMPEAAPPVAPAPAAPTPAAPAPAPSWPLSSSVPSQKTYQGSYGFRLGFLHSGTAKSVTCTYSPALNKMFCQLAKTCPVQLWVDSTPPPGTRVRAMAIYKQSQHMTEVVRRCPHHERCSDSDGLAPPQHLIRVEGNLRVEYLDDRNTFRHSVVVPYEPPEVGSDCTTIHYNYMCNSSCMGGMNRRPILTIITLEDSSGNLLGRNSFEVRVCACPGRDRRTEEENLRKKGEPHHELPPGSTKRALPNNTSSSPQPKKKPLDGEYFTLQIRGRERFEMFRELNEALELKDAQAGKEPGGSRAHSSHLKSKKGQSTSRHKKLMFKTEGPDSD

Chain of Nuclear respiratory factor 1 (Homo sapiens) (Q16656 whole entry, looked up): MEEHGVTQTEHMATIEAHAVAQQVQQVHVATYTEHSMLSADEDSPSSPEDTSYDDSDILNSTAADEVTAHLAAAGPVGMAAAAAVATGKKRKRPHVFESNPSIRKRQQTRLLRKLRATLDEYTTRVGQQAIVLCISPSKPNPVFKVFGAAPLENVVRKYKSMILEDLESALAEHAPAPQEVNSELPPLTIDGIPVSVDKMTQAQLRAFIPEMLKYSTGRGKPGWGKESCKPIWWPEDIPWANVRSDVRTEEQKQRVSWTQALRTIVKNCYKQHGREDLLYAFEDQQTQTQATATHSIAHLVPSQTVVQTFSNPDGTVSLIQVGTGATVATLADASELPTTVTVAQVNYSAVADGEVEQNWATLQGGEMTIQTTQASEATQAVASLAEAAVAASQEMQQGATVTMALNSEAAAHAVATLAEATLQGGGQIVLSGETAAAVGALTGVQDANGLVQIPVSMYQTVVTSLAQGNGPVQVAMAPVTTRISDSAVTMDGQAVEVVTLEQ
Chain of Myc proto-oncogene protein (Homo sapiens) (P01106 whole entry, looked up): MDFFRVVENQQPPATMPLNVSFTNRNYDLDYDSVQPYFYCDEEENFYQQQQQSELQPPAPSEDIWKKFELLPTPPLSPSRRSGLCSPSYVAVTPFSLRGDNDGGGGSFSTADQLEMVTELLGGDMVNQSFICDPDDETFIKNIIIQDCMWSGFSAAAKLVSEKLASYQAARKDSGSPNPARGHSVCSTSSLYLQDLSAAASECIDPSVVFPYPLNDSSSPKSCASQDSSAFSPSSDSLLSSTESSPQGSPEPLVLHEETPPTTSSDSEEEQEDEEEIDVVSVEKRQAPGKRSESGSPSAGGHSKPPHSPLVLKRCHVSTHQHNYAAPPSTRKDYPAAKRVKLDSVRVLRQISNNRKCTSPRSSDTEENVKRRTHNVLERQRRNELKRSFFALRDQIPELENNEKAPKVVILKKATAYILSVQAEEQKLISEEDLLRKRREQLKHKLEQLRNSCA

Turning to `O=C(O)CCC(=O)O`, the outcome in test [1], in test [2], in test [3], in test [4], in test [5] and in test [6] was inactive.
With `CN1CCN(C)CC1`, the outcome in test [1], in test [2], in test [3], in test [4], in test [5] and in test [6] was inactive. The result in test [7] was inactive.
On to `CCOC(=O)CC(=O)c1ccccc1`, for which the result in test [1], in test [2], in test [3], in test [4], in test [5] and in test [6] was inactive.
On to `Cc1ccc2c(c1)CCCN2`, for which the call in test [1], in test [2], in test [3], in test [4], in test [5] and in test [6] was inactive.
For `CCCCCCCCCC[N+](C)(CCCCCCCCCC)CCC[Si](OC)(OC)OC`, the molecule was classed as inactive in test [1], in test [2], in test [4] and in test [6]. Further, the AC50 (in general, the concentration giving half of the maximal activity seen) in test [3] is 14.6 µM (active); in test [5] it was 16 µM (active).
As to `Cc1c(C(=O)c2c[nH]n(C)c2=O)ccc(S(C)(=O)=O)c1C1=NOCC1`, the molecule was classed as inactive in test [1], in test [2], in test [3], in test [4], in test [5] and in test [6].
For `CC(C)C(=O)OCCOc1ccccc1`, the molecule was called inactive in test [1], in test [2], in test [3], in test [4], in test [5] and in test [6]. Moreover, the outcome in test [7] was inactive.
As for `CC(=O)OC1CCCCC1`, the result in test [1], in test [2], in test [3], in test [4], in test [5] and in test [6] was inactive.
For the molecule `CCOC(=O)[C@H](O)[C@@H](O)C(=O)OCC`, the call in test [1], in test [2], in test [3], in test [4], in test [5] and in test [6] was inactive. In addition, in test [7], the molecule was called inactive.
Regarding `CO[Si](C)(C)OC`, the call in test [1], in test [2], in test [4], in test [5], in test [6] and in test [7] was inactive. In addition, in test [3], the concentration at half-maximal activity (AC50) was 158 µM (active).
On to `CCCCC(C=O)CC` (stereo not given), for which the molecule was classed as inactive in test [1], in test [2], in test [3], in test [4], in test [5] and in test [6].
As to `N#Cc1ccc(C(c2ccc(C#N)cc2)n2cncn2)cc1`, the molecule was called inactive in test [1], in test [2], in test [3], in test [4], in test [5] and in test [6].
Regarding `C=CCOC(=O)c1ccc(C(=O)OCC=C)c(C(=O)OCC=C)c1`, the result in test [1], in test [2], in test [3], in test [4] and in test [6] was inactive. Also, in test [5], the AC50 was 36.1 µM (active).
Regarding `Nc1ccnc(=O)[nH]1`, the call in test [1], in test [2], in test [3], in test [4], in test [5] and in test [6] was inactive.
For `Cc1cc(C)n(CO)n1`, the result in test [1], in test [2], in test [3], in test [4], in test [5] and in test [6] was inactive.
For `CC(C)=CCl`, the result in test [1], in test [2], in test [3], in test [4], in test [5] and in test [6] was inactive.
Regarding `CCCCCCCOC(=O)c1ccc(O)cc1`, the molecule was classed as inactive in test [1], in test [2], in test [3] and in test [4]. Besides, the AC50 in test [5] was 39.4 µM (active); in test [6], 46 µM (active).
Take `NC(=O)Nc1ccccc1`: the outcome in test [1], in test [2], in test [3], in test [4], in test [5] and in test [6] was inactive.
On to `O=C1CCCN1C1CCCCC1`, for which the outcome in test [1], in test [2], in test [3], in test [4], in test [5] and in test [6] was inactive.
Regarding `CC(C)c1ccc2ncccc2c1`, the outcome in test [1], in test [2], in test [3], in test [4] and in test [6] was inactive. Besides, the AC50 in test [5] is 64.6 µM (active).
Regarding `CC(C)CO`, the molecule was classed as inactive in test [1], in test [2], in test [3], in test [4], in test [5] and in test [6].
Take `CC(C)(C)C1CCC(=O)CC1`: the call in test [1], in test [2], in test [3], in test [4] and in test [5] was inactive. The concentration at half-maximal activity (AC50) in test [6] was 145 µM (active).
`CCCCC(CC)COC(=O)/C=C/c1ccc(OC)cc1` (stereo not given): the molecule was classed as inactive in test [1], in test [2], in test [3], in test [4], in test [5] and in test [6]. Further, the call in test [7] was inactive.
`COC(=O)c1ccc(C(=O)OC)c(C(=O)OC)c1`: the outcome in test [1], in test [2], in test [3], in test [4], in test [5] and in test [6] was inactive.
Turning to `CCC(=O)C1CC(C(C)C)CC=C1C` (stereo not given), the molecule was called inactive in test [1], in test [2], in test [3], in test [4] and in test [6]. The AC50 in test [5] is 40.1 µM (active).
As to `CCCCCCCCCC(C)=O`, the call in test [1], in test [2], in test [3], in test [4], in test [5] and in test [6] was inactive.
Regarding `CCCCOC(=O)CCC(C)=O`, the outcome in test [1], in test [2], in test [3], in test [4], in test [5] and in test [6] was inactive.
Consider `Nc1ccc(O)c([N+](=O)[O-])c1`, for which the outcome in test [1], in test [2], in test [3] and in test [6] was inactive. Further, the AC50 in test [4] was 37.2 µM (active); in test [5], 57.9 µM (active).
For the molecule `CCc1cccc(C)c1N`, the result in test [1], in test [2], in test [3], in test [4], in test [5] and in test [6] was inactive.
`CCCCOCC(C)O` (stereo not given): the molecule was classed as inactive in test [1], in test [2], in test [3], in test [4], in test [5] and in test [6]. The molecule was classed as inactive in test [7].
On to `Cc1c(Cl)cccc1Cl`, for which the call in test [1], in test [2], in test [3], in test [4], in test [5] and in test [6] was inactive.
As for `CCCCCOC(=O)CCCCC`, the result in test [1], in test [2], in test [3], in test [4], in test [5] and in test [6] was inactive.
Take `Cn1ccnc1`: the molecule was classed as inactive in test [1], in test [2], in test [3], in test [4], in test [5] and in test [6].
Turning to `Cc1ccc(C)c(OCCCC(C)(C)C(=O)O)c1`, the result in test [1], in test [2], in test [3], in test [4], in test [5] and in test [6] was inactive.
